Results filed as inconclusive are left out. Activity calls are given as the source filed them. How the source made its calls, unless noted: active means hit-call score of the fitted dose curve at least 0.9, where 1 is the maximum; inconclusive means response in the unintended direction; inactive means score below 0.9.
Columns and labels:
[1] = TOX21_p53_BLA_p2_viability: Viability Assessment in the Tox21 HCT-116 p53 Agonism Beta-lactamase Assay, Phase 2 (AID 2283591);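 further: actives lower the ATP signal meaning cytotoxicity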
Summary of the method: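 HCT116 p53-bla cells, 4000/well, dosed after 5 h plating (217-fold dilution of DMSO stocks) and incubated 16 h at 37C. Viability taken as cellular ATP by CellTiter-Glo luminescence after 30 min RT; signal loss marks cytotoxicity.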

[2] = target: Cellular tumor antigen p53 (Homo sapiens) (UniProt P04637); assay: TOX21_p53_BLA_p2_ratio: Tox21 HCT-116 p53 Agonism Beta-lactamase Assay, Ratio, Phase 2 (AID 2283592)
Summary of the method: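 An inducible beta-lactamase reporter in HCT116 cells signals p53 pathway activation. After 16 h chemical exposure at 37C, cells load CCF4-AM substrate for 2 h at room temperature; activity is the cleaved/uncleaved emission ratio relative to DMSO.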

[3] = TOX21_p53_BLA_p3_viability: Viability Assessment in the Tox21 HCT-116 p53 Agonism Beta-lactamase Assay, Phase 3 (AID 2283593);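 further: cells exposed to compound for 16 h before reading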
Summary of the method: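 HCT116 cells, 4000/well, dosed 5 h after plating by pin transfer (217-fold dilution from DMSO stock) and incubated 16 h at 37C, 5% CO2. Viability read as ATP luminescence with CellTiter-Glo after 30 min at room temperature.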

[4] = target: Cellular tumor antigen p53 (Homo sapiens) (UniProt P04637); assay: TOX21_p53_BLA_p3_ratio: Tox21 HCT-116 p53 Agonism Beta-lactamase Assay, Ratio, Phase 3 (AID 2283596)
Summary of the method: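 HCT116 p53-bla cells (4000/well) given compound in DMSO (217-fold dilution) after 5 h, incubated 16 h at 37C. CCF4-AM substrate 2 h at room temperature; 460/530 nm emission ratio, gain fitted against DMSO.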

[5] = TOX21_p53_BLA_p4_viability: Viability Assessment in the Tox21 HCT-116 p53 Agonism Beta-lactamase Assay, Phase 4 (AID 2283597);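 further: hits lower the luminescence signal meaning cytotoxicity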
Summary of the method: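 Compound exposure of HCT116 cells lasts 16 h at 37C, 5% CO2, with DMSO stocks diluted 217-fold. Cellular ATP is then quantified by CellTiter-Glo luminescence after 30 min at room temperature.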

[6] = target: Cellular tumor antigen p53 (Homo sapiens) (UniProt P04637); assay: TOX21_p53_BLA_p5_ratio: Tox21 HCT-116 p53 Agonism Beta-lactamase Assay, Ratio, Phase 5 (AID 2283599)
Summary of the method: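 HCT-116 p53-bla cells (4000/well) plated 5 h, dosed with compound (217-fold DMSO dilution) for 16 h at 37 C; CCF4-AM substrate 2 h at room temperature. Activity is the 460/530 nm emission ratio (405 nm excitation), fitted in gain-of-signal direction versus DMSO.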

[7] = target: Cellular tumor antigen p53 (Homo sapiens) (UniProt P04637); assay: TOX21_p53_BLA_p4_ratio: Tox21 HCT-116 p53 Agonism Beta-lactamase Assay, Ratio, Phase 4 (AID 2283601)
Summary of the method: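 HCT-116 p53 beta-lactamase reporter cells (4000/well) preincubated 5 h, then compound (217-fold dilution of DMSO stock) for 16 h at 37C. CCF4-AM substrate added 2 h at room temperature; 460/530 nm emission ratio fitted upward versus DMSO.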

[8] = target: Thyroid hormone receptor alpha (Rattus norvegicus) + Thyroid hormone receptor beta (Rattus norvegicus) (UniProt P18113+P63059); assay: TOX21_TR_LUC_GH3_Antagonist_Followup: Tox21 GH3 Thyroid Hormone Receptor Antagonism Luciferase Follow-Up Assay (AID 2283942)
Summary of the method: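 Antagonist mode: GH3 cells seeded 1,500/well, compounds at 15 concentrations (92 uM to 5nM final) plus T3 at 1.0 nM final, 24 h at 37C. Luciferase read with ONE-Glo after 30 min at room temperature.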

[9] = target: THRB (gene 7068) (UniProt P10828); assay: TOX21_TRB_BLA_Antagonist_Followup_ratio: Tox21 Thyroid Hormone Receptor beta Antagonism Beta-lactamase (BLA) Follow-Up Assay, Ratio (AID 2283958)
Summary of the method: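 In this antagonist-mode follow-up, a stably integrated GAL4-TRβ LBD fusion drives a UAS-beta-lactamase reporter in HEK293T cells. Loss of ratio signal relative to DMSO after 18 h treatment indicates activity; parallel CellTiter-Glo flags cytotoxicity.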

[10] = TOX21_TRB_BLA_Antagonist_Followup_viability: Viability Assessment in the Tox21 Thyroid Hormone Receptor beta Antagonism Beta-lactamase (BLA) Follow-Up Assay (AID 2283961)
Summary of the method: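 Cytotoxicity is measured in parallel with the antagonist-mode TRβ beta-lactamase screen, using ATP-coupled luciferase luminescence. Engineered HEK293T cells are treated for 18 h with 11-point compound series in triplicate.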

[11] = target: THRB (gene 7068) (UniProt P10828); assay: TOX21_TRB_COA_Antagonist_Followup_ratio: Tox21 Thyroid Hormone Receptor beta Antagonism through Coactivator Recruitment Follow-Up Assay, Ratio (AID 2283967)
Summary of the method: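 Cell-free TR-FRET: GST-TRb LBD (5.0 nM) with fluorescein-SRC-2 peptide (200 nM) and Tb anti-GST antibody (2 nM), 0.10% BSA. 520:495 nm emission ratio normalized to DMSO (0%) and T3 (100%).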

[12] = target: Retinoic acid receptor RXR-alpha (Homo sapiens) (UniProt P19793); assay: TOX21_TR_RXR_BLA_Antagonist_Followup_ratio: Tox21 Thyroid Hormone Receptor beta Retinoid X Receptor alpha (RXRa) Antagonism Beta-lactamase (BLA) Follow-Up Assay, Ratio (AID 2283972)
Summary of the method: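 Antagonist mode used GAL4 UAS-driven beta-lactamase in HEK293T cells expressing RXRa, treated for 16 h with compound concentration series. Activity was taken from the blue/green (460:530 nm) ratio of cleaved to uncleaved substrate.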

[13] = TOX21_TR_RXR_BLA_Antagonist_Followup_viability: Viability Assessment in the Tox21 Thyroid Hormone Receptor beta Retinoid X Receptor alpha (RXRa) Antagonism Beta-lactamase (BLA) Follow-Up Assay (AID 2283979)
Summary of the method: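 RXRa-bla HEK293T cells (2,500/well, phenol red-free DMEM, 2% charcoal-stripped FBS) were attached 5 h, then exposed to compounds at 11 concentrations in triplicate for 16 h at 37C. Viability measured by CellTiter-Glo ATP luminescence, bidirectional fitting versus DMSO.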

[14] = system: Brachyury (BRA) Protein Expression, Deisenroth Lab, TBXT (gene 6862); assay: CCTE_Deisenroth_DEVTOX-GLR_legacy_Bra: (Legacy) CCTE's DevTox GLR-Endo Assay Evaluation of Brachyury (BRA) Protein Expression, Deisenroth Lab (AID 2284329; active means hit-call score of the fitted dose curve at least 0.9, where 1 is the maximum; inactive means score below 0.9)
Summary of the method: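 RUES2-GLR human pluripotent cells are differentiated for 48 h and receive two chemical exposures 24 h apart, at 10 concentrations from 1 nM to 200 uM. Cells are fixed, nuclei stained and imaged. Bra+ cells are those with mean Bra intensity over 5x BMAD above the pluripotent control median, expressed as a percentage of cell count, after subtracting the 0.2% DMSO control median.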

[15] = CCTE_Deisenroth_DEVTOX-GLR_legacy_CellCount: (Legacy) Viability Assessment in CCTE's DevTox GLR-Endo Assay, Deisenroth Lab (AID 2284331; active means hit-call score of the fitted dose curve at least 0.9, where 1 is the maximum; inactive means score below 0.9); settings: actives raise or lower the signal
Summary of the method: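 Human pluripotent RUES2-GLR cells differentiated 48 h with two 24-h-interval exposures, 10-point 1 nM–200 uM series, 0.2% DMSO. Fixed nuclei counted by high-content imaging (5 fields/well); bidirectional fit vs DMSO, n≥4.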

[16] = system: SRY-box transcription factor 2 (SOX2) Protein Expression, Deisenroth Lab, SOX2 (gene 6657); assay: CCTE_Deisenroth_DEVTOX-GLR_legacy_Sox2: (Legacy) CCTE's DevTox GLR-Endo Assay Evaluation of SRY-box transcription factor 2 (SOX2) Protein Expression, Deisenroth Lab (AID 2284346; active means hit-call score of the fitted dose curve at least 0.9, where 1 is the maximum; inactive means score below 0.9)
Summary of the method: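 RUES2-GLR human pluripotent cells were differentiated for 48 h with two chemical doses 24 h apart, over 1 nM-200 uM. Sox2+ cells were those above 5x BMAD of the endoderm-control median; percent Sox2+ minus the 0.2% DMSO median was used, from n=4 replicates.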

[17] = system: SRY-box transcription factor 2 (SOX2) Protein Expression, Deisenroth Lab, SOX2 (gene 6657); assay: CCTE_Deisenroth_DEVTOX-GLR_Endo_SOX2: CCTE's DevTox GLR-Endo Assay Evaluation of SRY-box transcription factor 2 (SOX2) Protein Expression, Deisenroth Lab (AID 2284412)
Summary of the method: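 RUES2-GLR human pluripotent cells were seeded 24 h, then differentiated 48 h with two chemical exposures 24 h apart. Cells were fixed, nuclei stained and imaged by high-content microscopy. Endpoint is %SOX2+ cells over cell count, minus 0.2% DMSO control; 10-point series 1 nM–200 uM.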

[18] = system: SRY-box transcription factor 17 (SOX17) Protein Expression, Deisenroth Lab, SOX17 (gene 64321); assay: CCTE_Deisenroth_DEVTOX-GLR_Endo_SOX17: CCTE's DevTox GLR-Endo Assay Evaluation of SRY-box transcription factor 17 (SOX17) Protein Expression, Deisenroth Lab (AID 2284413; active means hit-call score of the fitted dose curve at least 0.9, where 1 is the maximum; inactive means score below 0.9)
Summary of the method: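 RUES2-GLR human pluripotent cells were differentiated toward endoderm for 48 h and received two compound doses 24 h apart (1 nM - 200 uM, 10 points). High-content imaging of fixed cells gave the percent SOX17+ cells per cell count, expressed as percent change versus 0.2% DMSO.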

[19] = system: Brachyury (BRA) Protein Expression, TBXT (gene 6862); assay: CCTE_Deisenroth_DEVTOX-GLR_Endo_BRA: CCTE's DevTox GLR-Endo Assay Evaluation of Brachyury (BRA) Protein Expression, Deisenroth Lab (AID 2284417; active means hit-call score of the fitted dose curve at least 0.9, where 1 is the maximum; inactive means score below 0.9)
Summary of the method: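 RUES2-GLR pluripotent cells differentiated 48 h with two chemical exposures 24 h apart, 10-point range 1 nM - 200 uM. Percentage of BRA+ cells per total count by high-content imaging, minus 0.2% DMSO control.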

[20] = system: SRY-box transcription factor 17 (SOX17) Protein Expression, Deisenroth Lab, SOX17 (gene 64321); assay: CCTE_Deisenroth_DEVTOX-GLR_Pluri_SOX17: CCTE's DevTox GLR-Pluri Assay Evaluation of SRY-box transcription factor 17 (SOX17) Protein Expression, Deisenroth Lab (AID 2284427)
Summary of the method: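 Seed cells 24 h; differentiate 48 h, dosing at 0 and 24 h (1 nM - 200 uM); fix, stain nuclei, image 5 fields per well; count SOX17+ cells over total cells and subtract 0.2% DMSO control.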

[21] = system: SRY-box transcription factor 2 (SOX2) Protein Expression, Deisenroth Lab, SOX2 (gene 6657); assay: CCTE_Deisenroth_DEVTOX-GLR_Pluri_SOX2: CCTE's DevTox GLR-Pluri Assay Evaluation of SRY-box transcription factor 2 (SOX2) Protein Expression, Deisenroth Lab (AID 2284428; active means hit-call score of the fitted dose curve at least 0.9, where 1 is the maximum; inactive means score below 0.9)
Summary of the method: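 SOX2 expression frequency is scored in a human pluripotent reporter line, RUES2-GLR, exposed to chemicals twice over 48 h. Imaging-based SOX2+ cell percentage is normalized as change versus 0.2% DMSO.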

[22] = CCTE_Deisenroth_DEVTOX-GLR_Pluri_CellCount: Viability Assessment in CCTE's DevTox GLR-Pluri Assay Evaluation of Total Cell Counts, Deisenroth Lab (AID 2284430; active means hit-call score of the fitted dose curve at least 0.9, where 1 is the maximum; inactive means score below 0.9)
Summary of the method: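 RUES2-GLR human pluripotent cells, seeded 24 h, then differentiated 48 h with two chemical exposures 24 h apart; 10-point series 1 nM - 200 uM. Fixed, nuclear-stained, imaged (5 fields/well); nuclei count as % change vs 0.2% DMSO.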

Sequence of Cellular tumor antigen p53 (Homo sapiens) (P04637 whole entry, looked up): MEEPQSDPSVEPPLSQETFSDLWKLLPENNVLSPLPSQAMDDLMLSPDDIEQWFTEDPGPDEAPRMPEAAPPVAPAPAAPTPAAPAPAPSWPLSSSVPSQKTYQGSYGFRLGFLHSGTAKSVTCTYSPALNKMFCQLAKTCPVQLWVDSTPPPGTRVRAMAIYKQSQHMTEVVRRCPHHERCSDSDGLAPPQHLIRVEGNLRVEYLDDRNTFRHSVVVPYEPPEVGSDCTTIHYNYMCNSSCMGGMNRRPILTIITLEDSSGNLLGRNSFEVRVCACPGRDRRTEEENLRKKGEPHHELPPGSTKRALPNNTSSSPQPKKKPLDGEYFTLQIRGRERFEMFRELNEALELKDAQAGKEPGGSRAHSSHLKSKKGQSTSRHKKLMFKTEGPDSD
Sequence of THRB (gene 7068) (P10828 whole entry, looked up, the tested form may be a part): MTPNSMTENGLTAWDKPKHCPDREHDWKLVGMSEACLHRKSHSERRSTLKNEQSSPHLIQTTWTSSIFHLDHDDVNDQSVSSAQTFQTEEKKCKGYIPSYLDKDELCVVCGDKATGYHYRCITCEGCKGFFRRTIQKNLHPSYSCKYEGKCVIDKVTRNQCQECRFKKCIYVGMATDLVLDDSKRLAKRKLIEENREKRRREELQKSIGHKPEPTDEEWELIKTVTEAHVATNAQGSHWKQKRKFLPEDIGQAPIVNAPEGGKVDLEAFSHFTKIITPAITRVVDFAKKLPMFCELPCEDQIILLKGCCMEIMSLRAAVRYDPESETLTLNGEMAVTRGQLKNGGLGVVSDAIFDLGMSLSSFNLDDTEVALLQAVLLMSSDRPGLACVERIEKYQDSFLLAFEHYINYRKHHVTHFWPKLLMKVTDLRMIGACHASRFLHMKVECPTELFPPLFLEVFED
Sequence of Retinoic acid receptor RXR-alpha (Homo sapiens) (P19793 whole entry, looked up, the tested form may be a part): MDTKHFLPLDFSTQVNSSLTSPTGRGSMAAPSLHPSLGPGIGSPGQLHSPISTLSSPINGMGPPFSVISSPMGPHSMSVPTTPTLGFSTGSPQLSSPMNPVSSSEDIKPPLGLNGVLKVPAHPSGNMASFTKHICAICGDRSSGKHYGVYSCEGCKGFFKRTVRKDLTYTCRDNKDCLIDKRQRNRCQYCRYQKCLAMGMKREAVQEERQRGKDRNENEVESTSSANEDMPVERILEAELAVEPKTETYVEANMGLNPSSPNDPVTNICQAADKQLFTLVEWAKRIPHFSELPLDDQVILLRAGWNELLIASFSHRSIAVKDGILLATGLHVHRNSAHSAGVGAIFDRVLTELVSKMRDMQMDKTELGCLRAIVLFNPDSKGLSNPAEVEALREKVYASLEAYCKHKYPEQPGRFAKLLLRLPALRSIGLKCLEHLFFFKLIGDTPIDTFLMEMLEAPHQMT

Compound: CC[C@H](NC(C)C)[C@H](O)c1ccc(O)c2[nH]c(=O)ccc12
- outcome [1]: inactive
- outcome [2]: inactive
- outcome [3]: inactive
- outcome [4]: inactive
- outcome [5]: inactive
- outcome [6]: inactive
- outcome [7]: inactive

Compound: NCCCC[C@H](NC(=O)[C@@H]1CCCN1C(=O)[C@@H]1CSSC[C@H](N)C(=O)N[C@@H](Cc2ccc(O)cc2)C(=O)N[C@@H](Cc2ccccc2)C(=O)N[C@@H](CCC(N)=O)C(=O)N[C@@H](CC(N)=O)C(=O)N1)C(=O)NCC(N)=O
- outcome [1]: inactive
- outcome [2]: inactive
- outcome [3]: inactive
- outcome [4]: inactive
- outcome [5]: inactive
- outcome [6]: inactive
- outcome [7]: inactive

Compound: COc1ccc2nc(NC(=O)Nc3ccccc3)sc2c1
- outcome [1]: inactive
- outcome [2]: inactive
- outcome [3]: inactive
- outcome [4]: inactive
- outcome [5]: inactive
- outcome [6]: inactive
- outcome [7]: inactive
- outcome [8]: inactive
- outcome [9]: inactive
- outcome [10]: inactive
- outcome [11]: inactive
- outcome [12]: inactive
- outcome [13]: inactive

Compound: Cc1ccc(NC(=O)c2ccc(CN3CCN(C)CC3)cc2)cc1Nc1nccc(-c2cccnc2)n1
- outcome [1]: inactive
- outcome [2]: inactive
- outcome [3]: inactive
- outcome [4]: inactive
- outcome [5]: inactive
- outcome [6]: inactive
- outcome [7]: inactive
- AC50 [14]: 20.1 µM (active)
- AC50 [15]: 15.9 µM (active)
- AC50 [16]: 19.3 µM (active)
- AC50 [17]: 25.6 µM (active)
- AC50 [18]: 14.2 µM (active)
- AC50 [19]: 22.7 µM (active)
- AC50 [20]: 47.4 µM (active)
- AC50 [21]: 15.7 µM (active)
- AC50 [22]: 22.4 µM (active)

Source: PubChem BioAssay (EPA / NIEHS)
